We go through seven compounds from PubChem BioAssay (EPA / NIEHS).

For test [1], the target named is human Androgen Receptor (AR), AR (gene 367) (UniProt P10275). As to the kind of experiment: NVS_NR_hAR: NovaScreen (NVS) Nuclear Receptor Binding Assay for human Androgen Receptor (AR) (AID 2283332). Summed up:
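Radioligand competitive binding, scintillation read-out, in cell-free extract from LnCAP, measured 20 h after dosing. Screened first in duplicate at 25 uM, then concentration series for actives; activity fitted against DMSO.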

Test [2] concerns the target Voltage-gated inwardly rectifying potassium channel KCNH2 (Homo sapiens) (UniProt Q12809). As to the kind of experiment: NVS_IC_hKhERGCh: NovaScreen (NVS) Ion Channel Assay for human Potassium Channel ERG (KhERGCh) (AID 2283333). An outline of the steps:
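Membranes from CHO cells expressing human ERG; displacement of radioligand measured by filtration and scintillation after 0.75 h. Single-concentration duplicate screen at 25 uM, then concentration-response for actives; DMSO baseline.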

Test [3] deals with Small conductance calcium-activated potassium channel protein 1 (Rattus norvegicus) (UniProt P70606). As to the kind of experiment: NVS_IC_rKCaCh: NovaScreen (NVS) Ion Channel Assay for rat Potassium Channel, Ca2+ Act., VI (KCaCh) (AID 2283336). An outline of the steps: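 Filter-based scintillation counting of radioligand bound to rat forebrain membrane preparations, measured 1 h after compound addition. Primary screen used 25 uM in duplicate, with concentration-response follow-up; signal decrease relative to DMSO marks activity.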
Chain of Small conductance calcium-activated potassium channel protein 1 (Rattus norvegicus) (P70606 whole entry, looked up): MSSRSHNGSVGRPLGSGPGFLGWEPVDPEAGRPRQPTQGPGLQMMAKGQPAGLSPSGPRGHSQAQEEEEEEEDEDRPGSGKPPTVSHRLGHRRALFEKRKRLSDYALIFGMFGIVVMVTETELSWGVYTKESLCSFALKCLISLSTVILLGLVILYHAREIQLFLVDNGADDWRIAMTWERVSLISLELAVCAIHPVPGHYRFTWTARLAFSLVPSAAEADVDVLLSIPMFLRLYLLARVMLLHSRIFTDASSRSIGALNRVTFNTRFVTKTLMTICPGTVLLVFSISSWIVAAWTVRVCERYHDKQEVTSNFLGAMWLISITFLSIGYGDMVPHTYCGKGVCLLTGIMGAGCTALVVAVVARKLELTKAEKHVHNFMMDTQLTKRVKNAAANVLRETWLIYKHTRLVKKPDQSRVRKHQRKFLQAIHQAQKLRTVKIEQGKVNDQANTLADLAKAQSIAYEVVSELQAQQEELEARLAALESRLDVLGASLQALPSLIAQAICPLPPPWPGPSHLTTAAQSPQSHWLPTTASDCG

Test [4] deals with rat Glutamate, MK-801 Agonist Site (GluNMDA_MK801), Grin1 (gene 24408) (UniProt P35439). Kind of test: NVS_LGIC_rGluNMDA_MK801_Agonist: NovaScreen (NVS) Ligand-Gated Ion Channel Assay for rat Glutamate, MK-801 Agonist Site (GluNMDA_MK801) (AID 2283340). Summed up:
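Rat forebrain membrane preparation; MK-801-site radioligand binding read by filtration and scintillation after 1.5 h. Single-point 25 uM duplicate screen, followed by singleton concentration series to 50 uM max; DMSO baseline.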

The target of test [5] is rat Glycine Receptor, Strychnine-sensitive (GlyRStrySens), Glra1 (gene 25674) (UniProt P07727). Kind of test: NVS_LGIC_rGlyRStrySens: NovaScreen (NVS) Ligand-Gated Ion Channel Assay for rat Glycine Receptor, Strychnine-sensitive (GlyRStrySens) (AID 2283341). Summed up:
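Radioligand displacement on rat spinal cord membranes, 1 hr, filter scintillation read-out. Single-concentration duplicate screen at 25 uM; chemicals meeting threshold (e.g., 30% inhibition) rerun in concentration-response up to 50 uM. Loss of binding fitted versus DMSO.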

Results filed as inconclusive are left out. Active and inactive are the calls of the source. Rule for the calls: active = hit-call score of the fitted dose curve at least 0.9, where 1 is the maximum; inconclusive = response in the unintended direction; inactive = score below 0.9.

Chain of human Androgen Receptor (AR), AR (gene 367) (P10275 whole entry, looked up): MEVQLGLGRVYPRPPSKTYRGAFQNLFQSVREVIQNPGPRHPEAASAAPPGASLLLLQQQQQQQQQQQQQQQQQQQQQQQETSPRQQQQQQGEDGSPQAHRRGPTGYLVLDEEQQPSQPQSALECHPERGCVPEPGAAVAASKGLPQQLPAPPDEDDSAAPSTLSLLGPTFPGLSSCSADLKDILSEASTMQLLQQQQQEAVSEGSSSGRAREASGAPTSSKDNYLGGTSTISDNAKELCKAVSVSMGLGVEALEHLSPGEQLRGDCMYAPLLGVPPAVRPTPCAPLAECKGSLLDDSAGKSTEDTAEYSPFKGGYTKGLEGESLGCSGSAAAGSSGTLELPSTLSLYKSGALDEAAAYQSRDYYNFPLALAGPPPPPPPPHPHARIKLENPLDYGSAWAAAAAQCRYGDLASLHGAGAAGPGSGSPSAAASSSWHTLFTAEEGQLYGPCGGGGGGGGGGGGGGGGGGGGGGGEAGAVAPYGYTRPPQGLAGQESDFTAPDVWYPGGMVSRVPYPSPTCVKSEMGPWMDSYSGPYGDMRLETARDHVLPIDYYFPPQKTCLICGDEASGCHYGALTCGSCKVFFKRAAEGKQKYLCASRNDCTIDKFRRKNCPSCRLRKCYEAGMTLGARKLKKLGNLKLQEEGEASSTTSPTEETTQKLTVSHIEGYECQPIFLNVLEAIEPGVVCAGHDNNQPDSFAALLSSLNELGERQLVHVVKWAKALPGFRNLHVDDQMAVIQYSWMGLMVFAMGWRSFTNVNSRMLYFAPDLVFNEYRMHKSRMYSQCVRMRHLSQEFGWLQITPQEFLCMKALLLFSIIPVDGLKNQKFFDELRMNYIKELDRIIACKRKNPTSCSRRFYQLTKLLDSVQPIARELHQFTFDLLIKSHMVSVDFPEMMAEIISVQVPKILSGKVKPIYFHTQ
Chain of Voltage-gated inwardly rectifying potassium channel KCNH2 (Homo sapiens) (Q12809 whole entry, looked up): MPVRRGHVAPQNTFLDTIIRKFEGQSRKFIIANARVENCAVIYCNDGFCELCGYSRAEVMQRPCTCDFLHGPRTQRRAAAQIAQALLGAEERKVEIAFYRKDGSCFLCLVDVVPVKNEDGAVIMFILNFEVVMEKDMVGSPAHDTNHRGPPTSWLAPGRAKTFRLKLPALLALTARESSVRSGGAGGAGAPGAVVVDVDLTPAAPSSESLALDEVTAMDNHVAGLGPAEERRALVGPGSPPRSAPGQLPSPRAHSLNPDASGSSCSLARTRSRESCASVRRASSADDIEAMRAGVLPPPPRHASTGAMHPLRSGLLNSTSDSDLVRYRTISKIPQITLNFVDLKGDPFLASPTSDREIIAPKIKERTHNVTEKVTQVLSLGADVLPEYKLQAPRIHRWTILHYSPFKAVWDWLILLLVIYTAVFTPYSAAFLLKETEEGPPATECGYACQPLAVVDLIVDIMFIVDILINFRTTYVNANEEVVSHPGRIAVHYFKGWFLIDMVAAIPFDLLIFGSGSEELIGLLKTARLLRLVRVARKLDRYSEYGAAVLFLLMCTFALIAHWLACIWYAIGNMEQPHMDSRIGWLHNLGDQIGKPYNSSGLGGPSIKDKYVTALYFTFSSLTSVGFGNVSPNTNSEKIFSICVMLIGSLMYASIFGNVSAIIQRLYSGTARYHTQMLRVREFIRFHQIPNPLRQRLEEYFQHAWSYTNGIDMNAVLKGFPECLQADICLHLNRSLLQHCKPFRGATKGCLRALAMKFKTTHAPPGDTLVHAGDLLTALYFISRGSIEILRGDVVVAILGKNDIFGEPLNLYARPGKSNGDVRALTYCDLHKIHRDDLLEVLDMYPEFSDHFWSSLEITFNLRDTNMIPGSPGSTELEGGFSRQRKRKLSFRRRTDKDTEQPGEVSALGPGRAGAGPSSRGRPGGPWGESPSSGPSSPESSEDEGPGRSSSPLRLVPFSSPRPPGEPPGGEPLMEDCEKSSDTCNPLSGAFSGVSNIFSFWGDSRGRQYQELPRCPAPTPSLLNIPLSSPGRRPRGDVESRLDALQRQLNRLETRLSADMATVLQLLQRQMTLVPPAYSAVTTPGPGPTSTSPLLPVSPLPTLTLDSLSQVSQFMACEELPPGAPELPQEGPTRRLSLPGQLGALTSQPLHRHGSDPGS
Chain of rat Glycine Receptor, Strychnine-sensitive (GlyRStrySens), Glra1 (gene 25674) (P07727 whole entry, looked up): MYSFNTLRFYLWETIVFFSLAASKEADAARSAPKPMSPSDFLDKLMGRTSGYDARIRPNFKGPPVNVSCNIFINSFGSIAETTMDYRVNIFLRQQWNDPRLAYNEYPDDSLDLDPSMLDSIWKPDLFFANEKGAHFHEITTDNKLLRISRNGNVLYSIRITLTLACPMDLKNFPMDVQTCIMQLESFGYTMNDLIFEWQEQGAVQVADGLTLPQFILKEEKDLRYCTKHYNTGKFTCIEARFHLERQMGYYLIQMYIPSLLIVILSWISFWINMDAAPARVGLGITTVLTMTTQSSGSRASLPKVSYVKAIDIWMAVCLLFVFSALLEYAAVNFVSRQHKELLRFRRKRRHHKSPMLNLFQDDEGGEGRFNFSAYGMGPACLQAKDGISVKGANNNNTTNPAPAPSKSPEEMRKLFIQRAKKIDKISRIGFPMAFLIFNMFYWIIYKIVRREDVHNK

With `CCCCCCCCCCC`, in test [1], the compound was called inactive.
`CN1CCN(Cc2cc(-c3ccc4[nH]c(=O)oc4c3)co2)[C@@H](c2ccc(F)cc2)C1`: in test [2], the result was inactive.
On to `CC=Cc1ccc(O)c(OC)c1`, for which the outcome in test [3] was inactive.
Consider `CCCCN(CCCC)CCCC`, for which, in test [3], the result was inactive.
Take `CCCCC(CC)COC(=O)CC(C(=O)OCC(CC)CCCC)S(=O)(=O)O` (configuration not stated): the compound was classed as inactive in test [4].
Turning to `CC(C)c1ccc(C(=O)N=C(N)N)cc1S(C)(=O)=O`, in test [4], the result was inactive.
`Cc1ccc(C)c(O)c1C`: the result in test [5] was inactive.
